Out of some 16,000 compounds screened, about 4,000 (25%) were called active. Roughly 26% stayed inconclusive and do not appear here. The call rests on the fitted dose curve; in most records, active means well fitted curve in the direction sought with a large enough effect; inconclusive means small, poorly fitted or top-dose-only effect, or effect the other way; inactive means no such curve, though single readings can be large or run the other way. A selection follows.
Each molecule was assayed against Cytochrome P450 2C9 (Homo sapiens) (UniProt P11712) (assay: Cytochrome panel assay with activity outcomes). Settings: recombinant CYP, pro-luciferin dealkylation, luminescence, p450-cyp2c9; series mostly up to 57.1 µM.
Chain of Cytochrome P450 2C9 (Homo sapiens) (P11712 whole entry, looked up): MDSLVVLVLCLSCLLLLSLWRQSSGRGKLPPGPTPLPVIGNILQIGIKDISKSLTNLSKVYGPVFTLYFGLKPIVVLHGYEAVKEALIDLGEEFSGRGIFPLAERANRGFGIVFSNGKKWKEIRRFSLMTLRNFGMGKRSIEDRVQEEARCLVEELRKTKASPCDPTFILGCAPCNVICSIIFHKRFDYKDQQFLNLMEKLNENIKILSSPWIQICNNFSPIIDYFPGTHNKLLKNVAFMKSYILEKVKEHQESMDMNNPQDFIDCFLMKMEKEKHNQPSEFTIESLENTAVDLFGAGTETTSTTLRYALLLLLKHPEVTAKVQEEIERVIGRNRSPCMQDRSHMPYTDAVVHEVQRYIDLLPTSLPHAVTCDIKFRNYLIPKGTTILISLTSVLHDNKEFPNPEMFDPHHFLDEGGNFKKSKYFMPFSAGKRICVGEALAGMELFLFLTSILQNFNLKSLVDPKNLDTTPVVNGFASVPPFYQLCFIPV
On the % scale 0 is the no-effect control and ±100 the full control effect.

Row | Compound | activity, negative = inhibition | AC50
1 | Cc1cc(C)nc(NS(=O)(=O)c2ccc(N)cc2)n1 | 22.1% [at 25.6 µM] (inactive) | 
2 | O=C(c1ccccc1)c1ccc2n1CC[C@H]2C(=O)O |  | inactive
3 | COc1ccc(NC(=O)N2CCCC3(CCN(C(=O)c4csnn4)CC3)C2)cc1 |  | inactive
4 | COCCn1c(=O)c(-c2ccc(Cl)cc2)nc2cnc(Oc3ccccc3)nc21 |  | 7.94 µM (active)
5 | CC1(CCC(=O)OC2CCCCC2)OCCO1 | -10.2% [at 11.4 µM] (inactive) | 
6 | Cc1ccc(N=C/C(C(=O)C(F)(F)F)=C(\O)c2cccs2)cc1 |  | 3.55 µM (active)
7 | Oc1ccc(Cn2c(-c3ccc(O)cc3)nc3ccccc32)cc1 | 9.3% [at 11.4 µM] (inactive) | 
8 | O[C@@](CCN1CCCCC1)(c1ccccc1)C1CCCCC1 |  | inactive
9 | Cc1ccc(S(=O)(=O)N[C@H]2COC(=O)C/C=C\[C@@H](C)[C@H](NS(=O)(=O)c3ccc(C)cc3)COC(=O)C/C=C\[C@H]2C)cc1 | 0.307% [at 11.4 µM] (inactive) | 
10 | N=c1ccn2c(n1)O[C@H]1[C@@H](OP(=O)(O)O)[C@H](CO)O[C@H]12 | 5.28% [at 11.4 µM] (inactive) | 
11 | Cc1cc(O)c(C(C)C)cc1N=Cc1ccccc1O |  | 0.631 µM (active)
12 | CN(Cc1ccco1)c1ncncc1-c1cccnc1 | 10.8% [at 2.29 µM] (inactive) | 
13 | O=C(O)C1CCN(c2ncccn2)CC1 |  | inactive
14 | COc1ccc(-n2c(=O)c(-c3cccs3)nc3cncnc32)cc1 |  | inactive
15 | COc1cccc(Cn2c(=O)c(-c3cccs3)nc3cnc(N4CCNCC4)nc32)c1 |  | 12.6 µM (active)
16 | C[C@@H]1CCCC(CC(=O)O)(CC(=O)O)C1 | 9.77% [at 11.4 µM] (inactive) | 
17 | NC(=O)CCCC1=NS(=O)(=O)c2ccccc2N1 |  | inactive
18 | C[C@@H]1/C=C\CC(=O)OC[C@H]2O[C@@H](C=C[C@@H]2O)[C@H](C)/C=C\CC(=O)OC[C@H]2O[C@H]1C=C[C@@H]2O | -9.33% [at 11.4 µM] (inactive) | 
19 | NC(=NCCC[C@H](N)C(=O)O)NO |  | inactive
20 | C#CCCCO/N=C1/C[C@@H](O)[C@@H](O)[C@@H]2[C@@H]3C(=O)N([C@@H](C)c4ccccc4)C(=O)[C@H]3CC[C@H]12 | -17.4% [at 11.4 µM] (inactive) | 
21 | FC(F)(F)c1ccccc1-c1nc(NC2CCNCC2)c2ccccc2n1 | 14.5% [at 2.29 µM] (inactive) | 
22 | CCOc1cc(CC(=O)N[C@@H](CC(C)C)c2ccccc2N2CCCCC2)ccc1C(=O)O | -5.99% [at 25.6 µM] (inactive) | 
23 | C[C@@H]1CCC[C@H](C)N1NC(=O)c1ccc(Cl)c(S(N)(=O)=O)c1 | 11.9% [at 25.6 µM] (inactive) | 
24 | CCOc1ccc(C(F)(F)F)cc1NC(=O)c1ccc(OC)c([N+](=O)[O-])c1 |  | inactive

Row | Compound | activity, negative = inhibition | AC50
25 | Cc1c(C(=O)NCCC2=CCCCC2)cccc1[N+](=O)[O-] |  | inactive
26 | O=C(/C=C\c1ccc(O)c(O)c1)O[C@@H](Cc1ccc(O)c(O)c1)C(=O)O |  | inactive
27 | Cc1sc(NC(=O)C(C)C)c(C(=O)Nc2ccccc2)c1C |  | 12.6 µM (active)
28 | C[C@@H]1CCN=C(N)S1 |  | inactive
29 | Cc1ccc(C(=O)NNC(=S)NC(=O)c2ccc(Cl)cc2)cc1 |  | 2 µM (active)
30 | Cc1ccc(N2C(=O)CSC2c2cccnc2)cc1F (centres undefined) |  | inactive
31 | COc1ccc(O[C@H]2C=C[C@@H](c3ccccc3)O[C@H]2CO/N=C(/C)CCC(=O)OC[C@@H]2O[C@H](c3ccccc3)C=C[C@@H]2Oc2ccc(OC)cc2)cc1 | -3.16% [at 11.4 µM] (inactive) | 
32 | [O-][N+]1(CC[N+]2([O-])CCCCC2)CCCCC1 | -6.33% [at 11.4 µM] (inactive) | 
33 | C=C(NC(=O)C(=C)NC(=O)c1csc(C2=N[C@@H]3c4csc(n4)[C@@H]4NC(=O)c5csc(n5)[C@@H]([C@](C)(O)[C@H](C)O)NC(=O)[C@@H]5CSC(=N5)/C(=C/C)NC(=O)[C@@H]([C@H](C)O)NC(=O)c5csc(n5)[C@]3(CC2)NC(=O)[C@@H](C)NC(=O)C(=C)NC(=O)[C@@H](C)NC(=O)[C@@H]([C@@H](C)CC)N[C@H]2C=Cc3c([C@H](C)O)cc(nc3[C@@H]2O)C(=O)O[C@H]4C)n1)C(N)=O |  | inactive
34 | O=C1C2=C(Nc3cc([N+](=O)[O-])ccc3N2)O[C@@H]1c1c[nH]c2ccc(COc3ccccc3)cc12 | -16.4% [at 11.4 µM] (inactive) | 
35 | Cc1cc(C)n2nc(SCC(=O)N/N=C/c3ccccc3F)nc2n1 |  | inactive
36 | COc1cc(/C=N\Nc2nc3ccccc3[nH]2)cc(OC)c1OC |  | 15.8 µM (active)
37 | N#Cc1cccc(-c2cncnc2NCc2cccnc2)c1 | 6.75% [at 2.29 µM] (inactive) | 
38 | Cn1cc(-c2nc3cnc(N4CCOCC4)nc3n(C3CC3)c2=O)c2ccccc21 |  | inactive
39 | COCC(=O)N1CCC2(CC1)CN(Cc1ccccc1OC)C2 |  | inactive
40 | O=c1c(-c2ccccc2)nc2cncnc2n1C1CC1 |  | inactive
41 | O=C(Nc1ccn(Cc2ccccc2F)n1)c1ccc(COc2cc(Cl)ccc2Cl)o1 |  | 0.447 µM (active)
42 | O=C(c1ccco1)N1CCC2(CCN(Cc3ccncc3)CC2)CC1 |  | 7.94 µM (active)
43 | NCCSc1nc(-c2ccccc2)c(-c2ccccc2)o1 | -11.6% [at 11.4 µM] (inactive) | 
44 | COC(=O)c1ccc(NC(=S)N2CCN(Cc3cccc(C)c3)CC2)cc1 |  | 25.1 µM (active)
45 | O=C(Nc1ccccc1)C(Cc1ccccc1)NC(=O)C12CC3CC(CC(C3)C1)C2 (centres undefined) |  | inactive
46 | CCCCOc1ccc(C(=O)CCN2CCCCC2)cc1 |  | 2.51 µM (active)
47 | CN(C)CCNc1oc(COc2ccc(Cl)cc2Cl)nc1C#N |  | inactive
48 | O=C(/C=C/c1ccc(Br)cc1)NC1CCCCCC1 |  | inactive

Row | Compound | activity, negative = inhibition | AC50
49 | O=C(COc1ccc(Cl)cc1)NCCC1=CCCCC1 |  | 3.98 µM (active)
50 | CN(C)c1ccc(N=Cc2nc(-c3ccccc3)oc2O)cc1 |  | 7.08 µM (active)
51 | CCCCn1cnc2c(cnn2-c2ccc(F)cc2)c1=O |  | 11.2 µM (active)
52 | O=C1NCC2(CCN(CCc3ccccc3)CC2)O1 |  | inactive
53 | CC1=NNC(=S)NCCCN2CCN(CCCNC(=S)NN=C(C)C=NNC(=S)NCCCN3CCN(CCCNC(=S)NN=C1)CC3)CC2 | 5.77% [at 11.4 µM] (inactive) | 
54 | CC(=O)OC[C@@H]1O[C@@H](O/N=C2/C[C@@H](O)[C@@H](O)[C@@H]3[C@@H]4C(=O)N(c5cccc(Oc6ccccc6)c5)C(=O)[C@H]4CC[C@@H]23)[C@H](OC(C)=O)[C@H](OC(C)=O)[C@@H]1OC(C)=O | 20.1% [at 11.4 µM] (inactive) | 
55 | COc1cccc(Nc2ncc3nc(CCc4ccccc4)c(=O)n(C4CC4)c3n2)c1 |  | inactive
56 | CCOC(=O)C1CCN(C(=O)c2ccccc2NC(C)=O)CC1 |  | inactive
57 | Cc1ccc2nc(-c3ccccc3)cc(C(=O)NCCCn3ccnc3)c2c1 |  | 0.1 µM (active)
58 | COc1cccc(CNCCNC(=O)c2nonc2N)c1 |  | inactive
59 | COc1ccc2nc3c(c([Si](C)(C)C(C)(C)C)c2c1)Cn1c-3cccc1=O |  | 12.6 µM (active)
60 | Cn1cccc1C(=O)N1CCC2(CCN(Cc3ccncc3)CC2)CC1 |  | 10 µM (active)
61 | Cc1cc(C)cc(OCC(=O)NNC(=O)c2cc(C)[nH]n2)c1 |  | 28.2 µM (active)
62 | O=Nc1c(O)n(Cc2ccc(Cl)cc2)c2ccccc12 |  | 1.26 µM (active)
63 | O=C(Nn1cnc2ccccc2c1=O)c1ccc(F)cc1Cl |  | inactive
64 | Cc1cc(C)c(Cn2cnc(-c3ccc([N+](=O)[O-])cc3)c2)c(C)c1 |  | 12.6 µM (active)
65 | CCC1(C)CC(CCNS(=O)(=O)c2ccc(C)cc2)(c2ccc(C)cc2)CCO1 (centres undefined) |  | 5.62 µM (active)
66 | Cc1cccc(NC(=O)CSc2nnnn2C)n1 |  | inactive
67 | O=C(O)c1nn(-c2ccc(Cl)cc2)c2c1C(=O)c1ccccc1C2=O | -5.15% [at 11.4 µM] (inactive) | 
68 | CC(C)Cn1c(N)c(C(=O)CSc2ccc3c(c2)OCCO3)c(=O)n(C)c1=O |  | 3.55 µM (active)
69 | Cc1ccc(-n2c(-c3cc(C)n(C)n3)n[nH]c2=S)cc1 |  | inactive
70 | C=CCN1C(=CCO)[C@H]2C[C@H]3[C@@H]1CC[C@@]31c3ccccc3N3C=C4[C@@H]5N(/C=C/2[C@H]31)c1ccccc1[C@]51CC[C@H]2[C@H]1C[C@@H]4/C(=C/CO)N2CC=C |  | inactive
71 | c1ccc(CNc2nc(-c3ccoc3)nc3ccccc23)cc1 | -16.4% [at 2.29 µM] (inactive) | 
72 | COC(=O)[C@@]1(Cc2ccccc2)[C@H]2c3cc(C(=O)N4CCCC4)n(Cc4c(CO)[nH]cc(C)c4=O)c3C[C@H]2CN1C(=O)c1ccccc1 |  | 1 µM (active)

Row | Compound | activity, negative = inhibition | AC50
73 | COc1ccccc1OCCOc1ccc(/C=C2/C(=N)N3OC(C)=CC3=NC2=O)cc1OC |  | inactive
74 | CC(C)=NO[C@@H](C)c1cn([C@@H]2COC[C@@H]2O)nn1 | 11.5% [at 11.4 µM] (inactive) | 
75 | O=C(CN1C(=O)c2ccccc2C1=O)NC1(C(=O)O)CCCC1 | 4.07% [at 11.4 µM] (inactive) | 
76 | COc1cccc(C(C(=O)Nc2ccc(F)cc2)N(C(=O)Cn2nnc3ccccc32)C2CC2)c1 (centres undefined) |  | 12.6 µM (active)
77 | CCCCOc1ccc(-c2nnn(CC(=O)c3c[nH]c4ccccc34)n2)cc1 |  | inactive
78 | C=CCn1c(SCC)nc2sc3c(c2c1=O)CCc1ccccc1-3 |  | 10 µM (active)
79 | COc1ccc(OC)c(C(=O)CSc2nnc(Cc3cccs3)n2CCc2ccccc2)c1 |  | 1.58 µM (active)
80 | O=C(c1cccc(F)c1)N1CCC2(CCCN(C(c3ccccc3)c3ccccc3)C2)CC1 |  | 3.16 µM (active)
81 | O=C(Nc1nnc(C2CC2)s1)c1cc(S(=O)(=O)N2CCN(c3ccccc3)CC2)ccc1Cl |  | 7.08 µM (active)
82 | CN(C)c1ncc2nc(-c3ccc(F)cc3)c(=O)n(CCC#N)c2n1 |  | inactive
83 | CCCCOc1ccc(OC(=O)c2cccnc2)cc1 |  | 14.1 µM (active)
84 | CC(C)CN1CC[C@@]2(CCCN(C(=O)c3cnccn3)C2)C1 |  | inactive
85 | Cc1cc(NC(=O)CN2C(=O)NC(C)(c3ccc(OC(F)F)cc3)C2=O)no1 (centres undefined) |  | inactive
86 | COC(=O)[C@@]1(Cc2ccccc2)[C@H]2c3cc(C(=O)N4CCCC4)n(Cc4cc(F)cc5c4OCOC5)c3C[C@H]2CN1C(=O)c1ccccc1 |  | 0.316 µM (active)
87 | CC(C)=CCC/C(C)=C/CO/N=C1/C[C@@H](O)[C@@H](O)[C@@H]2[C@@H]3C(=O)N(C[C@@H]4CCCO4)C(=O)[C@H]3CC[C@H]12 | 4.47% [at 11.4 µM] (inactive) | 
88 | O=C(O)[C@H]1CN(CCCP(=O)(O)O)CCN1 |  | inactive
89 | CO[C@H]1COC(=O)C/C=C\[C@@H](C)COC(=O)[C@@H](OCc2ccccc2)/C=C\[C@@H]1C | -24.9% [at 11.4 µM] (inactive) | 
90 | COC(=O)N1CCC[C@@]2(CCN(C(=O)Nc3cccc(C#N)c3)C2)C1 |  | inactive
91 | O=S(=O)(O)c1cc(O)c2c(N=Cc3ccccc3O)cc(S(=O)(=O)O)cc2c1 |  | 3.16 µM (active)
92 | CCCCCN=c1ccn(Cc2ccccc2)c2ccccc12 |  | 0.316 µM (active)
93 | CCC(NC(=O)C1(C)CC1(Br)Br)c1ccc(C)cc1 (centres undefined) |  | 5.01 µM (active)
94 | CN(C)c1ccc(-c2cc(N(C)Cc3ccco3)ncn2)cc1 | -6.39% [at 2.29 µM] (inactive) | 

Reference: PubChem BioAssay AID1851 (National Center for Advancing Translational Sciences (NCATS), 2009)
